IDE cell inh: inhibits human insulin-degrading enzyme in HEK cells | P14735 | FAbetaB cleavage, fluorescence polarization | inhibition, % at 5.59 µM | 320,000 compounds, 0.41% hits;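 active means percent inhibition above the average of all tested compounds plus 3 SD, set per screening campaign, cut at about 16% in these data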;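 further: IDE supplied by intact live HEK cells; FP after avidin binding of uncleaved biotin substrate so inhibition keeps polarization high; 0% = DMSO wells and 100% = 60 µM reference IDE inhibitor Ii1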
CHT PAM: human CHT allosteric activation; B-score at 10 µM; CHT-expressing cells, membrane potential dye, choline EC20; active compounds read high; LV-AA mutant CHT in HEK293 cells; 310,000 compounds, 0.49% hits; AID 488977; Q9GZV3;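 active means initial fluorescence not abnormally high and integrated response B-score, plate-corrected, over 3 SD above library mean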
IDE cell activ: boosts human insulin-degrading enzyme activity in HEK cells; FAbeta-B cleavage, fluorescence polarization; 0% vehicle, 100% cell-free pure enzyme wells; 340,000 compounds, 0.073% hits; activation, % at 5.96 µM;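 active means activation above the mean of all tested compounds plus 3 SD, set per screening campaign, cut at about 17% in these data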
ANO1 block: blocks the mouse calcium-activated chloride channel TMEM16A; normalized B-score (activity score, 25-100; higher = stronger inhibition) at 10 µM; AID 588511; HEK293 TMEM16A/YFP iodide influx fluorescence, ionomycin; Q8BHY3; 310,000 compounds, 1.2% hits;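 active means ratio plate-corrected score three or more library SD toward inhibition, starting fluorescence score within five deviations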;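 further: score derived from kinetic fluorescence span divided by baseline fluorescence per well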
ANO1 activ: activators or potentiators of mouse TMEM16A chloride channel. AID 623877. 340,000 compounds, 0.3% hits. B-score at 10 µM. Q8BHY3. HEK293 TMEM16A/YFP-H148Q/I152L, iodide quench fluorescence; active compounds read low;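 active means fluorescence-ratio B-score plate-corrected deviation score at least 3 library SD below zero, with starting fluorescence score within 5 deviations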;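 further: channel opened by trigger with iodide after compound preincubation; score built on the fluorescence ratio of max minus min over baseline; more negative score means more quench and so TMEM16A activation or potentiation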
CHT block: inhibitors of human choline transporter CHT. 310,000 compounds, 0.86% hits. B-score at 10 µM. CHT-expressing cells, membrane potential dye, choline response; active compounds read low. Q9GZV3. AID 488975;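 active means B-score over 3 SD under the library average, and starting fluorescence ratio not unusually high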;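 further: choline stimulus applied at its EC90 after an EC20 pre-addition; B-score computed on integrated fluorescence ratio after choline addition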
CHT activ conf: human CHT activation, confirmatory screen | shares compounds with CHT PAM | CHT-expressing cells, membrane potential dye fluorescence (FDSS); % of choline EC20–EC90 response window; HEK293 expressing CHT LV-AA mutant; choline added at its EC20 | activation, % at 10 µM | 2,500 compounds, 91% hits | AID 504833;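 active means primary screen active, with duplicate mean activation above negative control mean plus 3 SD, cut at about 11% in these data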
HEK293 MP dye: counter-screen for CHT activators: effect in parental HEK293 cells; shares compounds with CHT PAM; 2,500 compounds, 62% hits; membrane potential dye fluorescence (FDSS); measured after EC20 choline addition; ratio readout change at 10 µM, hits read low; AID 623908;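 active means duplicate-averaged ratio beyond 3 SD from buffer wells, up or down, though filed actives are nearly all decreases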
* hit, by the source's call. The list is not random: actives were taken first. Their share in the collection is about 2.7%.

Results for Cc1ccc(NC(=O)CSc2n[nH]c(-c3cccnc3)n2)cc1Cl ?
IDE cell inh: 7; CHT PAM: inactive; IDE cell activ: -7; ANO1 block: inactive; ANO1 activ: inactive; CHT block: inactive

How did Cn1c(C(=O)NC2CC2)cc2c(=O)n(C)c3ccccc3c21 do in these assays?
IDE cell inh: 3; CHT PAM: inactive; IDE cell activ: 7; ANO1 block: inactive; ANO1 activ: inactive; CHT block: inactive; CHT activ conf: 36*; HEK293 MP dye: -30*

How did CCOC(=O)C1(CCCc2ccccc2)CCN(C(=O)CSC)CC1 do in these assays?
IDE cell inh: 4; CHT PAM: inactive; IDE cell activ: 0; ANO1 block: inactive; ANO1 activ: inactive; CHT block: inactive

Results for CS(=O)(=O)NCCNc1ncc(C(F)(F)F)cc1Cl ?
IDE cell inh: 2; CHT PAM: inactive; IDE cell activ: 1; ANO1 block: inactive; ANO1 activ: inactive; CHT block: inactive

How did CCN(CC)CCCNc1cc(C)nc2cc(-c3cccs3)nn12 do in these assays?
IDE cell inh: 1; CHT PAM: 9.1*; IDE cell activ: 4; ANO1 block: inactive; ANO1 activ: inactive; CHT block: inactive; CHT activ conf: 62*; HEK293 MP dye: -84*

What do the screens show for `Cc1cc(Cl)ccc1OC(C)C(=O)NCCc1ccc2c(c1)OCCO2` (centres undefined)?
IDE cell inh: 2; CHT PAM: inactive; IDE cell activ: 2; ANO1 block: inactive; ANO1 activ: inactive; CHT block: inactive; CHT activ conf: 9; HEK293 MP dye: inactive

What do the screens show for `COc1ccccc1OCC(=O)Nc1cc(Cl)ccc1N1CCCCC1`?
IDE cell inh: -3; IDE cell activ: 5; ANO1 activ: inactive

What do the screens show for `CCCC1Cc2c(sc(N)c2C#N)CO1` (centres undefined)?
IDE cell inh: 4; CHT PAM: inactive; IDE cell activ: 4; ANO1 block: inactive; ANO1 activ: inactive; CHT block: inactive

How did O=S(=O)(NC1C2CC3CC(C2)CC1C3)c1ccc(F)cc1 (centres undefined) do in these assays?
IDE cell activ: -2; ANO1 activ: inactive

How did COc1ccc2c(c1)c(C(=O)CN1CCC3(CC1)OCCO3)c(C)n2C do in these assays?
IDE cell inh: 2; CHT PAM: 6.4*; IDE cell activ: 6; ANO1 block: inactive; ANO1 activ: inactive; CHT block: inactive; CHT activ conf: 15*; HEK293 MP dye: -41*

How did COc1cccc(CNC(=O)CCC2CCCN(c3cc(C)nc(N(C)C)n3)C2)c1 (centres undefined) do in these assays?
IDE cell inh: -5; CHT PAM: inactive; IDE cell activ: 2; ANO1 block: inactive; ANO1 activ: inactive; CHT block: inactive; CHT activ conf: 48*; HEK293 MP dye: -40*

Results for O=C(CCC(=O)N1CCOc2ccccc21)NCCCN1CCN(Cc2ccccc2)CC1 ?
IDE cell inh: 3; CHT PAM: inactive; IDE cell activ: 2; ANO1 block: inactive; ANO1 activ: inactive; CHT block: inactive

How did CC(=O)c1ccc(S(=O)(=O)NCCC(=O)NC(C)c2ccncc2)cc1 (centres undefined) do in these assays?
IDE cell inh: 1; IDE cell activ: 4; ANO1 activ: inactive

Results for CCN1CCCC1CNC(=O)c1cc2c(C)nc3ccccc3c2o1 (centres undefined) ?
IDE cell inh: 5; CHT PAM: inactive; IDE cell activ: -4; ANO1 block: inactive; ANO1 activ: inactive; CHT block: inactive

What do the screens show for `CN(C)C1=NC[C@H](Cc2ccccc2)N1CCCCc1ccccc1`?
IDE cell inh: -1; CHT PAM: inactive; IDE cell activ: 3; ANO1 block: inactive; ANO1 activ: inactive; CHT block: inactive; CHT activ conf: 16*; HEK293 MP dye: inactive

Results for C=CCn1c(SCC(=O)O)nnc1-c1cccc(Cl)c1 ?
IDE cell inh: -10; CHT PAM: 6.6*; IDE cell activ: -1; ANO1 block: inactive; ANO1 activ: inactive; CHT block: inactive; CHT activ conf: -1; HEK293 MP dye: inactive

Results for COc1ccc(NC(=O)CN(C)C(=O)c2cccc(S(=O)(=O)Nc3ccc(F)cc3)c2)cc1 ?
IDE cell inh: -5; IDE cell activ: 2; ANO1 activ: inactive

Results for O=C(c1ccc(S(=O)(=O)c2cccc(Cl)c2)c([N+](=O)[O-])c1)N1CCN(c2ccccn2)CC1 ?
IDE cell inh: 2; CHT PAM: 8.5*; IDE cell activ: 3; ANO1 block: inactive; ANO1 activ: inactive; CHT block: inactive; CHT activ conf: 9; HEK293 MP dye: inactive

What do the screens show for `O=[N+]([O-])c1ccc2nc(-c3ccccc3)[nH]c2c1`?
IDE cell inh: -5; CHT PAM: inactive; IDE cell activ: 1; ANO1 block: inactive; ANO1 activ: inactive; CHT block: inactive

What do the screens show for `COc1ccc2c(c1)C(C)=CC(C)(C)N2S(=O)(=O)c1ccc(C)cc1`?
IDE cell inh: 1; CHT PAM: 7.9*; IDE cell activ: 4; ANO1 block: inactive; ANO1 activ: inactive; CHT block: inactive; CHT activ conf: 41*; HEK293 MP dye: inactive

Results for CC(C)CN(C(=O)COC(=O)C12CC3CC(CC(C3)C1)C2)c1c(N)n(Cc2ccccc2)c(=O)[nH]c1=O ?
IDE cell inh: 1; CHT PAM: inactive; IDE cell activ: 5; ANO1 block: inactive; ANO1 activ: inactive; CHT block: inactive

What do the screens show for `COc1ccc(OC)c(C(=O)COC(=O)C(CCSC)NC(=O)COc2ccccc2)c1` (centres undefined)?
IDE cell inh: -2; CHT PAM: inactive; IDE cell activ: 5; ANO1 block: inactive; ANO1 activ: inactive; CHT block: inactive; CHT activ conf: 26*; HEK293 MP dye: inactive

What do the screens show for `Cc1cccc(-c2cc3nc(C)cc(NCCCN(C)C)n3n2)c1`?
IDE cell inh: -2; CHT PAM: inactive; IDE cell activ: 4; ANO1 block: inactive; CHT block: inactive; CHT activ conf: 32*; HEK293 MP dye: -62*

How did Cc1ccc(-n2c(C)cc(/C=N/NC(N)=S)c2C)cc1 do in these assays?
IDE cell inh: 4; CHT PAM: 14*; IDE cell activ: -6; ANO1 block: inactive; ANO1 activ: inactive; CHT block: inactive; CHT activ conf: 33*; HEK293 MP dye: inactive

How did O=C(c1cccc([N+](=O)[O-])c1)N1CCN(c2n[nH]c(=O)[nH]c2=O)CC1 do in these assays?
IDE cell inh: 4; CHT PAM: inactive; IDE cell activ: 1; ANO1 block: inactive; ANO1 activ: inactive; CHT block: inactive
